From PubChem BioAssay
Hits are enriched below; roughly 4.2% of the tested compounds scored in any of these assays.
hgDAF-12 ag – H. glycines DAF-12 receptor agonists, primary screen, cell-based, luminescence, HEK293, GAL4 fusion, UAS-luciferase | 370,000 compounds, 1.8% hits | HEK293 GAL4-hgDAF12 UAS-luciferase reporter, agonist luminescence; normalized to butyrate control | AID 687014, 2013 | activation, % at 6.8 µM;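 active = activation above a cutoff set at the mean of all screened compounds plus 3 SD, cut at about 10% in these data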;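 note: 0% = DMSO wells and 100% = sodium butyrate wells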
hcDAF-12 act – H. contortus DAF-12 nuclear receptor activators, primary screen, cell-based, luminescence, HEK293, lit1-tk-luc reporter | 370,000 compounds, 1.4% hits | HEK293 hcDAF-12 lit1-tk-luc reporter; 0% DMSO, 100% Δ7-dafachronic acid | activation, % at 6.8 µM;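 active = activation above the mean of all tested compounds plus 3 SD, cut at about 5.5% in these data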;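 note: 100% = response to 3 µM Δ7-dafachronic acid high control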
ssDAF12 agonist – S. stercoralis DAF-12 nuclear receptor activators, primary screen, cell-based, luminescence, HEK293, GRIP1 co-expression, lit1-tk-luc. HEK293 ssDAF-12/GRIP1 lit1-tk-luc reporter; % of 3 µM dafachronic acid response. activation, % at 6.8 µM. 370,000 compounds, 1% hits. AID 652126, 2013;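 active = activation above the mean over all tested compounds plus 3 SD, cut at about 0.9% in these data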;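 note: 0% = DMSO-only wells and 100% = 3 µM delta7-dafachronic acid wells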
DAX1 StAR inh – DAX1 (NR0B1) inhibitors on StAR promoter, primary screen, cell-based, luminescence, SF-1 (NR5A1), full-length DAX-1 | HEK293T StAR-luciferase reporter, SF-1/DAX-1 repression relief | inhibition, % at 6.8 µM | 370,000 compounds, 1.1% hits;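 active = inhibition above the mean over all tested compounds plus 3 SD, cut at about 3.6% in these data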;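 note: 0% = DAX-1 cells with DMSO and 100% = cells lacking DAX-1 with DMSO; higher inhibition means more luminescence from relief of DAX-1 repression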
Wnt act – Wnt/beta-catenin pathway activators, primary screen, cell-based, plate reader, single point; AID 743398, 2014; Wnt/beta-catenin reporter cell assay, activator; activation, % at 9.35 µM; 300,000 compounds, 1.2% hits; in the data active = activation above about 30%, passing the limit was not always enough;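 note: 0% = neutral control wells and 100% = positive control wells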
esBAF inh – Bmi1 luciferase reporter increase in mESCs, primary screen, esBAF inhibitor project, mouse ES cells, Bmi1 luciferase knock-in, single point. reporter increase, % at 12.5 µM. 350,000 compounds, 2% hits. AID 602393, 2012. 24 h; 100% = twice the neutral-well signal; in the data active = activation above about 40%;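 note: 0% = median of the plate's neutral control wells and 100% = double that signal; a rise in the Bmi1 reporter signal indicates esBAF inhibition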
* marks the source's active call; other numbers are inactive results; nt = not tested or not shown.

SMILES	hgDAF-12 ag	hcDAF-12 act	ssDAF12 agonist	DAX1 StAR inh	Wnt act	esBAF inh
CCCN1[C@H](C(=O)N[C@@H](C)c2ccccc2)[C@@H](CO)[C@@H]2Cn3c(ccc(-c4cccc(F)c4)c3=O)[C@@H]21	nt	nt	nt	nt	nt	3.4
CC(C)NC(=O)N(C)C[C@H]1Oc2ccc(NS(=O)(=O)c3ccc(F)cc3)cc2C(=O)N([C@@H](C)CO)C[C@@H]1C	nt	nt	nt	nt	nt	-0.7
CC(=O)c1c(C)[nH]c(C(=O)OCc2cccc(Cl)c2)c1C	2.1	-0.7	-1.9	-0.3	-0.1	46.2*
Cc1cc(C(=O)Nc2sc3c(c2C#N)CCCC3)no1	11.6*	4.6	-0.5	3.5	-0.7	21.7
CCCC#Cc1ccc2c(c1)O[C@H](CN(C)C(=O)C1CC1)[C@H](C)CN([C@H](C)CO)S2(=O)=O	nt	nt	nt	nt	nt	3.8
CNC(=O)Nc1ccc(C2SCCS2)cc1	3.3	0.2	-0.7	0.1	7.2	nt
CCCCn1c(N)c(N(CC)C(=O)COc2ccc(C#N)cc2)c(=O)[nH]c1=O	-0.6	-0.4	1.3*	0.1	-1.0	-6.5
N#Cc1ccc(-c2nc3ccc(Br)cn3c2Cc2ccsc2)cc1	4.6	-0.9	-1.2	0.7	6.6	12.5
N#Cc1cn(-c2ccccc2)nc1-c1ccc2c(c1)OCCO2	6.0	0.9	-0.3	1.6	0.0	51.3*
C(=N\Nc1nc(-c2ccccc2)cs1)/c1cccnc1	4.9	2.1	-0.9	1.2	21.8	62.6*
COCCN1CCN(C(=O)c2cc(COc3cc(C)ccc3C)on2)CC1	nt	nt	nt	nt	1.0	72.7*
O=C(NC(=S)Nc1ccc(Br)c(Cl)c1)C1CC1	1.9	5.8*	0.4	0.1	4.3	6.8
O=C(c1ccccc1)N1N=C(c2cccs2)CC1c1ccccc1O (configuration not stated)	-0.8	1.5	-0.7	-0.2	-1.3	-2.3
O=C(CSC1=NS(=O)(=O)c2cc(F)ccc2N1)NCc1ccc(F)cc1	0.1	0.5	-0.6	1.2	-1.2	-0.3
C/C(Cn1cnc([N+](=O)[O-])n1)=N\NC(=O)c1ccccc1F	10.7*	0.5	0.8	1.2	7.7	7.1
CCNC(=O)C[C@H]1CC[C@@H]2[C@H](COC[C@@H](O)CN2C(=O)Nc2ccc(Cl)c(Cl)c2)O1	nt	nt	nt	nt	nt	-0.7
CCN(CC)c1ccc(/C=N/NC(=O)c2ccc3c(c2)OCCO3)cc1	3.1	0.5	-0.9	-0.1	7.1	nt
Cc1nn(-c2ccc(N3CCCCC3)nn2)c(C)c1CCC(=O)Nc1ccc(F)c(F)c1	6.1	6.4*	-1.0	1.1	13.9	55.0*
CCCN1CCc2c(sc(NC(=S)NC(=O)c3ccccc3)c2C#N)C1	5.3	3.0	-1.6	3.0	8.7	nt
CO[C@H]1CN(C)C(=O)c2cc(NC(=O)C3CC3)ccc2OC[C@H](C)N(C(=O)NC(C)C)C[C@@H]1C	nt	nt	nt	nt	nt	-2.0
COc1ccc(NC(=O)c2coc3ccccc23)cc1OC	4.0	-0.7	-0.5	0.5	nt	83.0*
O=Cc1cccc(OC(=O)/C=C/c2ccco2)c1	3.7	-1.0	-1.3	0.3	9.2	48.2*
COc1ccc(OCC(=O)N/N=C2\CCc3ccccc32)cc1	-1.7	-0.5	-0.4	0.2	nt	9.7
O=C(C[C@H]1C[C@H]2c3cc(NS(=O)(=O)c4ccc(F)cc4)ccc3O[C@H]2[C@@H](CO)O1)NC1CCCCC1	nt	nt	nt	nt	nt	12.3
